Screen size: about 39,000 compounds; about 1,500 (3.8%) were called active. Only a selection was taken, and actives are over-represented in it overall.

This assay concerns HSkMC (human skeletal muscle cells). In words: cytotoxicity call (relative viability < 0.9). Conditions: 10 µM.
Consider `COc1ccc(S(=O)(=O)N2C[C@@H](O)COC[C@H]3O[C@@H](CC(=O)NCCCN(C)C)CC[C@@H]32)cc1`, for which the cytotoxicity call is “inactive”.

With `COc1ccc(NC(=O)Nc2ccc3c(c2)C(=O)N([C@H](C)CO)C[C@H](C)[C@H](CN(C)C(=O)Nc2ccc(C(F)(F)F)cc2)OCCCC[C@H](C)O3)cc1`, the cytotoxicity call was “inactive”.

For `CNC[C@H]1Oc2ccc(NS(=O)(=O)c3cn(C)cn3)cc2CC(=O)N([C@@H](C)CO)C[C@@H]1C`, the cytotoxicity call was “inactive”.

In the case of `CC(C)(Sc1cc(C(C)(C)C)c(O)c(C(C)(C)C)c1)Sc1cc(C(C)(C)C)c(OC(=O)CCC(=O)O)c(C(C)(C)C)c1`, the cytotoxicity call is “active”.

With `CC(C)NC(=O)Nc1ccc2c(c1)C(=O)N([C@@H](C)CO)C[C@@H](C)[C@@H](CN(C)C(=O)NC1CCCCC1)O2`, the cytotoxicity call is “inactive”.

Consider `CNC(=O)CN1CCO[C@H]2CN(C(=O)c3cnccn3)C[C@@H]21`, for which the cytotoxicity call is “inactive”.

On to `C=CCC[C@H](Cc1ccc(F)cc1)C(=O)O[C@H](CNC(=O)[C@H](CC=C)CC(=O)N(CCO)Cc1ccccc1)c1ccccc1`, for which the cytotoxicity call is “inactive”.

With `C[C@H](CO)N1C[C@H](C)[C@H](CN(C)Cc2ccc3c(c2)OCO3)Oc2ccc(NC(=O)Nc3ccc(C(F)(F)F)cc3)cc2C1=O`, the cytotoxicity call was “active”.

For the molecule `C[C@@H]1CN([C@H](C)CO)C(=O)c2cccc(NS(=O)(=O)c3ccc(Cl)cc3)c2O[C@H]1CN(C)Cc1ccc(-c2ccccc2)cc1`, the cytotoxicity call was “inactive”.

In the case of `COc1ccc2c3c([nH]c2c1)[C@H](CO)N(C[C@]13CCN(CC1)C(=O)Nc1c(noc1C)C)C(=O)Nc1ccc(cc1)F`, the cytotoxicity call was “inactive”.

Take `C[C@H](CO)N1C[C@H](C)[C@H](CN(C)Cc2ccc(Oc3ccccc3)cc2)Oc2ccc(NC(=O)Nc3ccc(F)cc3)cc2CC1=O`: the cytotoxicity call is “inactive”.

Turning to `CNCC(=O)O`, the cytotoxicity call is “inactive”.

Take `Nc1ccn([C@H]2CC[C@@H](CO)O2)c(=O)n1`: the cytotoxicity call is “inactive”.

As for `Cc1noc(C)c1S(=O)(=O)Nc1ccc2c(c1)C(=O)N([C@H](C)CO)C[C@@H](C)[C@@H](CN(C)Cc1ccc(Cl)c(Cl)c1)OCCCC[C@H](C)O2`, the cytotoxicity call was “active”.

Turning to `c1ccc(-c2nc(C34CC5CC(CC(C5)C3)C4)cs2)cc1`, the cytotoxicity call was “inactive”.

As for `C[C@@H]1CN([C@H](C)CO)C(=O)c2cc(NS(=O)(=O)c3cn(C)cn3)ccc2O[C@@H]1CN(C)C(=O)Nc1ccc2c(c1)OCO2`, the cytotoxicity call is “inactive”.

Turning to `CN(C)S(=O)(=O)c1ccc(CN)cc1`, the cytotoxicity call was “inactive”.

Turning to `C[C@H]1CN([C@@H](C)CO)C(=O)Cc2cc(NC(=O)Nc3ccc(F)cc3)ccc2O[C@@H]1CN(C)Cc1ccc(Oc2ccccc2)cc1`, the cytotoxicity call is “inactive”.

In the case of `COc1cccc(NC(=O)C[C@@H]2CC[C@H]3[C@H](COc4ccc(NC(=O)C5CCOCC5)cc4C(=O)N3C)O2)c1`, the cytotoxicity call was “inactive”.

As to `COc1ccccc1S(=O)(=O)N1C[C@H](O)COC[C@H]2O[C@@H](CC(=O)O)CC[C@@H]21`, the cytotoxicity call was “inactive”.

As to `COc1ccc(NC(=O)Nc2cccc3c2O[C@H](CN(C)C(=O)Nc2ccc(C(F)(F)F)cc2)[C@@H](C)CN([C@@H](C)CO)C3=O)cc1`, the cytotoxicity call is “inactive”.

`CN(C)CC#Cc1ccc([C@@H]2[C@H](CO)N3CCCCN(C(=O)CN(C)C)C[C@@H]23)cc1`: the cytotoxicity call was “inactive”.

Turning to `C=C(C)CCn1cccc1C(C)=O`, the cytotoxicity call was “inactive”.

As for `C[C@@H]1CN([C@@H](C)CO)C(=O)c2cc(NC(=O)Nc3cccc4ccccc34)ccc2O[C@@H](C)CCCCO[C@@H]1CN(C)Cc1ccccc1`, the cytotoxicity call was “active”.

Consider `Cc1ccc(S(=O)(=O)Nc2ccc3c(c2)CC(=O)N([C@@H](C)CO)C[C@@H](C)[C@@H](CN(C)Cc2ccc(-c4ccccc4)cc2)O3)cc1`, for which the cytotoxicity call was “active”.

On to `C[C@@H]1CN([C@H](C)CO)C(=O)c2cc(NC(=O)Cc3ccccc3)ccc2O[C@@H]1CN(C)Cc1ccc(Oc2ccccc2)cc1`, for which the cytotoxicity call is “inactive”.

Regarding `C[C@H](CO)N1C[C@H](C)[C@H](CN(C)Cc2cccc(C(F)(F)F)c2)OCc2ccccc2-c2ccccc2C1=O`, the cytotoxicity call is “inactive”.

Turning to `CNC[C@H]1OCCCC[C@H](C)Oc2ccc(NS(=O)(=O)c3cn(C)cn3)cc2C(=O)N([C@@H](C)CO)C[C@@H]1C`, the cytotoxicity call was “inactive”.

In the case of `COc1cc(N2CCC(N3CCN(C)CC3)CC2)ccc1Nc1ncc(Cl)c(Nc2ccccc2S(=O)(=O)C(C)C)n1`, the cytotoxicity call is “active”.

On to `C[C@@H]1CN([C@H](C)CO)C(=O)Cc2cc(NC(=O)CCCCCC(=O)Nc3ccccc3N)ccc2O[C@@H]1CN(C)Cc1ccc(Oc2ccccc2)cc1`, for which the cytotoxicity call was “active”.

For `COc1ccc2c3c([nH]c2c1)[C@H](CO)N(Cc1ccc(cc1)Cl)C[C@]13CCN(CCc2ccccc2)CC1`, the cytotoxicity call is “inactive”.

With `Cc1ccc(S(=O)(=O)N(C)C[C@@H]2OCCCC[C@@H](C)Oc3ccc(NC(=O)Nc4ccc(F)cc4)cc3C(=O)N([C@@H](C)CO)C[C@H]2C)cc1`, the cytotoxicity call is “inactive”.

For `Cc1noc(C)c1S(=O)(=O)N(C)C[C@@H]1Oc2ccc(NC(=O)CCC(F)(F)F)cc2CC(=O)N([C@H](C)CO)C[C@H]1C`, the cytotoxicity call is “inactive”.

As for `Cc1cc(O[C@@H](CCC(F)(F)F)c2ccc(C(=O)NCCC(=O)O)cc2)cc(C)c1-c1ccc(C(C)(C)C)cc1`, the cytotoxicity call was “active”.

In the case of `C[C@H](CO)N1C[C@H](C)[C@H](CN(C)Cc2cccc(C(F)(F)F)c2)OCc2ccccc2-c2c(n(C)c3ccccc23)C1=O`, the cytotoxicity call is “active”.

For the molecule `C[C@@H]1CN([C@H](C)CO)S(=O)(=O)c2ccc(-c3cccnc3)cc2O[C@H]1CN(C)C(=O)NC1CCCC1`, the cytotoxicity call was “inactive”.

The record behind these values is the antibiotic and cytotoxicity screens of Wong et al. (2023).
